PubChem BioAssay (Tox21)
Records with an inconclusive call do not appear. The source made the active and inactive calls. Unless noted, calls come from the whole dose curve; as a rule, active = well fitted curve in the direction sought with a large enough effect in the repeat runs; inconclusive = weak or mixed curves; inactive = no such curve, though single readings can be large; an effect the other way counts as inactive or inconclusive.

Experiments:
[1] = qHTS assay to identify small molecule antagonists of the androgen receptor (AR) signaling pathway using the MDA cell line in the presence of 0.5 nM R1881 - cell viability counter screen (AID 1259242); note: nearly all actives have a fitted effect of over 45% in size
Outline: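 MDA-kb2 cells (human breast carcinoma, stably carrying MMTV-luciferase reporter) were exposed to compounds with 0.5 nM R1881 (final) for 16 hr at 37C, 0% CO2; viability then read as live-cell protease fluorescence (CellTiter-Fluor, 30 min) in the same wells.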

[2] = target: Androgen receptor (Homo sapiens) (UniProt P10275); assay: qHTS assay to identify small molecule antagonists of the androgen receptor (AR) signaling pathway using the MDA cell line in the presence of 0.5 nM R1881 (AID 1259243); note: nearly all actives have a fitted effect of over 50% in size; note: potency is the fitted concentration of half-maximal effect
Chain of Androgen receptor (Homo sapiens) (P10275 whole entry, looked up): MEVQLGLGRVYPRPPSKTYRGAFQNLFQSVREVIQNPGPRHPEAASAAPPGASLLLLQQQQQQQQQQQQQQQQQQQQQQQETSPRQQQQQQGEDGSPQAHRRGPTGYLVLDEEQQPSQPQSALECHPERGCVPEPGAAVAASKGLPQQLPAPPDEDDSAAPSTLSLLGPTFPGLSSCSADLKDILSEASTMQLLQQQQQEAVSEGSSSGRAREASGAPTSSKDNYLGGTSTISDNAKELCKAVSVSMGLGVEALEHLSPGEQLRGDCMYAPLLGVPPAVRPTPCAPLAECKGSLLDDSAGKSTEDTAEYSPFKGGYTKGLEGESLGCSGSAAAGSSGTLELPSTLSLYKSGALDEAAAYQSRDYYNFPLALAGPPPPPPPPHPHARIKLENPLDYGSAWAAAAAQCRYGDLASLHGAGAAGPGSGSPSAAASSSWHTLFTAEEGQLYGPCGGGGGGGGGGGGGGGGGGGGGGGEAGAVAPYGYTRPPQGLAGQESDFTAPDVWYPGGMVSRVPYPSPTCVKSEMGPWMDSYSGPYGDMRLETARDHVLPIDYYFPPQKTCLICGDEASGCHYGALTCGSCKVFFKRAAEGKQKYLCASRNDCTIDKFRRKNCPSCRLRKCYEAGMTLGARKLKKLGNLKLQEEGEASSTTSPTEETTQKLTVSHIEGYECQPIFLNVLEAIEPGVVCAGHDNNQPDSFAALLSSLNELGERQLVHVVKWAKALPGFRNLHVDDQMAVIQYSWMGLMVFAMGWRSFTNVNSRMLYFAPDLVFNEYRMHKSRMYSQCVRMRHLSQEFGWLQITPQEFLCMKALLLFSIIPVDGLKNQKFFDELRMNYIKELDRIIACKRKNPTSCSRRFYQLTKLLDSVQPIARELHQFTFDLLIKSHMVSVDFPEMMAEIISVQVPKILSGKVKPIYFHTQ
Outline: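 MDA-kb2 human breast carcinoma cells carrying an MMTV-luciferase reporter (AR- and GR-responsive) were plated, rested 5 hr at 37C, dosed with compounds, then stimulated with 0.5 nM R1881 (final) for 16 hr; luminescence was read after ONE-Glo.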

[3] = target: Estrogen receptor (Homo sapiens) (UniProt P03372); assay: qHTS assay to identify small molecule antagonists of the estrogen receptor alpha (ER-alpha) signaling pathway using the BG1 cell line in the presence of 0.1 nM 17-beta-estradiol (AID 1259244); note: nearly all actives have a fitted effect of over 50% in size; note: potency is the fitted concentration of half-maximal effect
Chain of Estrogen receptor (Homo sapiens) (P03372 whole entry, looked up): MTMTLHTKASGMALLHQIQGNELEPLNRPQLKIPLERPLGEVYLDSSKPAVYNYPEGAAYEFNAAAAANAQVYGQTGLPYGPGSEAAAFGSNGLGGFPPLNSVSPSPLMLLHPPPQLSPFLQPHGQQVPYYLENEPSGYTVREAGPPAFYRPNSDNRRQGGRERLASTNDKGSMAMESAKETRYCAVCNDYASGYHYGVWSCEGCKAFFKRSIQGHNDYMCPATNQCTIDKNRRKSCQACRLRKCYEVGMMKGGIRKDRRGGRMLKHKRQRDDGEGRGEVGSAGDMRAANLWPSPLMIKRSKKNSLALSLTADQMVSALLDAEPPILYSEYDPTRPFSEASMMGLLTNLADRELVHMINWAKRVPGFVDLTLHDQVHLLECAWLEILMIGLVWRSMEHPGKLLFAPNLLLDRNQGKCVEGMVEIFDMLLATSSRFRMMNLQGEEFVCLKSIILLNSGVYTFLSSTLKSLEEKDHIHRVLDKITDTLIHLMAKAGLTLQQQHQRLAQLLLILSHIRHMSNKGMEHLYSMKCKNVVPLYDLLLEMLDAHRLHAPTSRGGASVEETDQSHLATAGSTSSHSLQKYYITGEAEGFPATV
Outline: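 VM7Luc4E2 cells (endogenous full-length ER-alpha, stable 4xERE-luciferase) were grown 5 days in phenol red-free medium with charcoal-stripped FBS, then exposed 22 h at 37C to compounds plus 0.1 nM (final) 17beta-estradiol; ONE-Glo luminescence read-out.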

[4] = qHTS assay to identify small molecule HDAC inhibitors (AID 1259364); note: nearly all actives have a fitted effect of over 45% in size; note: potency is the fitted concentration of half-maximal effect
Outline: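 Wild-type HCT-116 cells were plated overnight, exposed to compounds for 2 h at 37 °C, then given HDAC-Glo class I/II luminogenic reagent for 30 min at room temperature before luminescence was read.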

[5] = qHTS assay to identify small molecule HDAC inhibitors - cell viability counter screen (AID 1259365); note: series mostly up to about 92 µM; nearly all actives have a fitted effect of over 50% in size
Outline: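 CellTiter-Glo luminescence (30 min, room temperature) reported viability after a 2 h compound exposure at 37 C. Cells: wild-type HCT-116, 1,500 per well, seeded the night before.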

[6] = qHTS assay to identify small molecule agonists of the sonic hedgehog signaling (Shh) pathway (AID 1259368; calls by dose curve; note: series mostly up to about 92 µM; nearly all actives have a fitted effect of over 15% in size)
Outline: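 NIH/3T3-derived 3T3Gli1-Luc cells carrying a stably integrated Gli1 response element–firefly luciferase reporter were plated, left 4 hr at 37 C, then given compounds in DMSO for 24 hr. Luminescence was read 30 min after adding luciferase reagent.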

[7] = qHTS assay to identify small molecule antagonists of the sonic hedgehog signaling (Shh) pathway (AID 1259369; calls by dose curve; note: nearly all actives have a fitted effect of over 45% in size; note: potency is the fitted concentration of half-maximal effect)
Outline: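 NIH/3T3-derived 3T3Gli1-Luc cells with stably integrated Gli1-Luc reporter were preincubated 4hr at 37 C, then given compounds in DMSO plus Shh conditioned medium and incubated 24hr. Firefly luciferase luminescence read after 30min reagent at room temperature.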

[8] = qHTS assay to identify small molecule agonists of the sonic hedgehog signaling (Shh) pathway - cell viability counter screen (AID 1259366); note: nearly all actives have a fitted effect of over 50% in size
Outline: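 Cytotoxicity counter screen: CellTiter-Fluor reagent added after 23 h compound exposure, then 1 h at 37C and fluorescence read. Cells were 3T3 Gli1-Luc, seeded 2,000 per well and dosed 4 h post-plating.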

[9] = qHTS assay to identify small molecule antagonists of the sonic hedgehog signaling (Shh) pathway - cell viability counter screen (AID 1259367); note: nearly all actives have a fitted effect of over 55% in size
Outline: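 Using CellTiter-Fluor, viability of Gli1-Luc reporter 3T3 cells is read by fluorescence in the wells used for the Shh luciferase assay. Treatment lasts 23 hr with conditioned medium, then reagent 1 hr at 37C.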

[10] = qHTS assay to identify small molecule phospholipidosis (PLD) inducers (AID 1259344; active = well fitted curve in the direction sought with a large enough effect; an effect the other way counts as inactive or inconclusive)
Outline: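 Fluorescent phospholipid staining (LipidTOX Red) measured by automated microscopy in fixed HepG2 cells after 24 h treatment; nuclei counterstained with Hoechst 33342; amiodarone as reference inducer.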
% is set by controls: 0 for no effect and ±100 for the full control effect.

CCC(C)(C)C(=O)O
inactive: Potency [1] | Potency [2] | Potency [3] | Potency [4] | Potency [5] | Potency [6] | Potency [7]

Oc1cccc2[nH]ccc12
inactive: Potency [1] | Potency [2] | Potency [3] | Potency [4] | Potency [5] | Potency [8] | Potency [9] | Potency [6] | Potency [7]

O=C(O)/C=C/c1ccc(O)c(O)c1
inactive: Potency [1] | Potency [2] | Potency [4] | Potency [5] | Potency [8] | Potency [9] | Potency [6] | Potency [7]

Cc1cc(CCCOc2c(C)cc(-c3noc(C(F)(F)F)n3)cc2C)on1
active: Potency [2] 26.6 µM
inactive: Potency [1] | Potency [4] | Potency [5] | Potency [8] | Potency [9] | Potency [6] | Potency [7]

C1=CCC2CC=CC2C1 (configuration not stated)
inactive: Potency [1] | Potency [2] | Potency [4] | Potency [5] | Potency [8] | Potency [9] | Potency [6]

O=C(O)CCC(=O)c1ccc(-c2ccccc2)cc1
active: Potency [4] 13.3 µM
inactive: Potency [1] | Potency [2] | Potency [10] | Potency [5] | Potency [8] | Potency [9] | Potency [6] | Potency [7]

O=S(=O)(Cl)c1c(Cl)cccc1Cl
inactive: Potency [1] | Potency [2] | Potency [3] | Potency [4] | Potency [5] | Potency [6]

C[C@H](CS)C(=O)N1CCC[C@H]1C(=O)O
inactive: Potency [1] | Potency [2] | Potency [10] | Potency [4] | Potency [5] | Potency [8] | Potency [9] | Potency [6] | Potency [7]

CC(=O)OCC(C)C
inactive: Potency [1] | Potency [2] | Potency [3] | Potency [4] | Potency [5] | Potency [8] | Potency [9] | Potency [6] | Potency [7]

C=Cc1ccc(OC(C)=O)cc1
inactive: Potency [1] | Potency [2] | Potency [3] | Potency [4] | Potency [5] | Potency [9] | Potency [6] | Potency [7]

Nc1cccc2c(N)cccc12
active: Potency [3] 20.5 µM | Potency [7] 5.45 µM
inactive: Potency [1] | Potency [2] | Potency [10] | Potency [4] | Potency [5] | Potency [6]

CCOC(=O)Oc1ccc(CCNC(=O)[C@H](CCSC)NC(C)=O)cc1OC(=O)OCC
inactive: Potency [1] | Potency [2] | Potency [3] | Potency [4] | Potency [5] | Potency [9] | Potency [6] | Potency [7]

CCC(CO)(CO)CO
inactive: Potency [1] | Potency [2] | Potency [3] | Potency [4] | Potency [5] | Potency [8] | Potency [9] | Potency [6] | Potency [7]

COc1ccc(-c2cc(=S)ss2)cc1
inactive: Potency [1] | Potency [3] | Potency [10] | Potency [5] | Potency [8] | Potency [9] | Potency [6] | Potency [7]
active: Potency [4] 11.9 µM

CNC1CCCN(c2c(F)cc3c(=O)c(C(=O)O)cn(C4CC4)c3c2OC)C1 (configuration not stated)
inactive: Potency [1] | Potency [3] | Potency [10] | Potency [4] | Potency [5] | Potency [8] | Potency [9] | Potency [6] | Potency [7]

CCc1ccc(C)cc1
inactive: Potency [1] | Potency [2] | Potency [4] | Potency [5] | Potency [6] | Potency [7]

CNc1c2c(nn1C)CCCC2
inactive: Potency [1] | Potency [3] | Potency [10] | Potency [4] | Potency [5] | Potency [8] | Potency [9] | Potency [6] | Potency [7]

CC(=O)Oc1cccc(O)c1
inactive: Potency [1] | Potency [3] | Potency [10] | Potency [4] | Potency [5] | Potency [8] | Potency [9] | Potency [6] | Potency [7]

COc1cc(NS(=O)(=O)c2ccc(N)cc2)nc(C)n1
inactive: Potency [1] | Potency [3] | PLD induction [10] -3.88% [at 7.66 µM] | Potency [4] | Potency [5] | Potency [8] | Potency [9] | Potency [6] | Potency [7]

CSCC[C@H](NC(=O)[C@H](Cc1c[nH]c2ccccc12)NC(=O)CCNC(=O)OC(C)(C)C)C(=O)N[C@@H](CC(=O)O)C(=O)N[C@@H](Cc1ccccc1)C(N)=O
inactive: Potency [1] | Potency [3] | Potency [10] | Potency [4] | Potency [5] | Potency [8] | Potency [6] | Potency [7]

CC(CCc1ccc(O)cc1)NCCc1ccc(O)c(O)c1 (configuration not stated)
inactive: Potency [1] | Potency [3] | Potency [10] | Potency [4] | Potency [5] | Potency [8] | Potency [9] | Potency [6] | Potency [7]

CN=C(N)NC(=O)Nc1c(C)cccc1C
inactive: Potency [1] | Potency [3] | Potency [10] | Potency [4] | Potency [5] | Potency [8] | Potency [9] | Potency [6] | Potency [7]

CCCCC(CC)COS(=O)(=O)O (configuration not stated)
inactive: Potency [1] | Potency [3] | Potency [10] | Potency [4] | Potency [5] | Potency [8] | Potency [9] | Potency [6] | Potency [7]

C[C@@H]1C[C@H]2[C@@H]3CCC4=CC(=O)C=C[C@]4(C)[C@@]3(F)[C@@H](O)C[C@]2(C)[C@@]1(O)C(=O)COP(=O)(O)O
inactive: Potency [1] | Potency [3] | Potency [10] | Potency [4] | Potency [5] | Potency [8] | Potency [9] | Potency [6]

O=C(O)CNC(=O)c1ccccc1I
inactive: Potency [1] | Potency [3] | Potency [10] | Potency [4] | Potency [5] | Potency [9] | Potency [6] | Potency [7]
